These results are taken from PubChem BioAssay (NCATS).

Results filed as inconclusive are left out. Calls of active or inactive are those of the source. Calls come from the whole dose curve; as a rule, active = well fitted curve in the direction sought with a large enough effect; inconclusive = small, poorly fitted or top-dose-only effect, or another doubt; inactive = no such curve, though single readings can be large; an effect the other way counts as inactive or inconclusive.

A short description of assay [1]: Quantitative High-Throughput drug screen in 47 multiple myeloma cell lines against the NCATS MIPE library collection: Delta47_JCRB cell viability assay (AID 1918925; note: nearly all actives have a fitted effect of over 45% in size). The method in brief: (§1)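 CellTiter-Glo luminescence (ATP) after 48 h compound exposure, 37C/5% CO2; 500 cells/well; MIPE 4.0 approved/investigational drugs pinned in; DMSO = 100%, media only = 0% viability.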

Assay [2] can be described thus: Quantitative High-Throughput drug screen in 47 multiple myeloma cell lines against the NCATS MIPE library collection: EJM_DSMZ cell viability assay (AID 1918926; note: nearly all actives have a fitted effect of over 30% in size). The method in brief: as §1
Assay [3] in a line: Quantitative High-Throughput drug screen in 47 multiple myeloma cell lines against the NCATS MIPE library collection: AMO1_DSMZ cell viability assay (AID 1918927; note: nearly all actives have a fitted effect of over 30% in size). The method in brief: as §1
A short description of assay [4]: Quantitative High-Throughput drug screen in 47 multiple myeloma cell lines against the NCATS MIPE library collection: ARP1_JJKsccF8 cell viability assay (AID 1918928; note: nearly all actives have a fitted effect of over 40% in size). The method, boiled down: (§2)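 Each line was plated at 500 cells/well and treated 48 h with library drugs. Viability came from CellTiter-Glo luminescence relative to DMSO and cell-free medium controls.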

A short description of assay [5]: Quantitative High-Throughput drug screen in 47 multiple myeloma cell lines against the NCATS MIPE library collection: ARD_JJKsccE7 cell viability assay (AID 1918929). The method in brief: as §1
The nature of assay [6]: Quantitative High-Throughput drug screen in 47 multiple myeloma cell lines against the NCATS MIPE library collection: Karpas620_DSMZ cell viability assay (AID 1918959). Note: nearly all actives have a fitted effect of over 30% in size. The method in brief:
(§3)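 Relative luminescence from CellTiter-Glo served as the viability signal, referenced to DMSO-treated (100%) and cell-free medium (0%) controls. Treatment lasted 48 hours at 37C with 500 cells per well.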

Assay [7] is described as follows: Quantitative High-Throughput drug screen in 47 multiple myeloma cell lines against the NCATS MIPE library collection: KMM1_JCRB cell viability assay (AID 1918960). Note: nearly all actives have a fitted effect of over 30% in size. The method in brief: as §2
Assay [8] can be described thus: Quantitative High-Throughput drug screen in 47 multiple myeloma cell lines against the NCATS MIPE library collection: Karpas417_ECACC cell viability assay (AID 1918961). Particulars: Karpas417 myeloma viability, CellTiter-Glo ATP luminescence, 48 h; viability (% of DMSO): at 45.8 µM (top of the series). The method in brief: as §3
The nature of assay [9]: Quantitative High-Throughput drug screen in 47 multiple myeloma cell lines against the NCATS MIPE library collection: KHM11_PLB cell viability assay (AID 1918962). Note: nearly all actives have a fitted effect of over 35% in size. The method, boiled down: as §3
The nature of assay [10]: Quantitative High-Throughput drug screen in 47 multiple myeloma cell lines against the NCATS MIPE library collection: JIM3_ECACC cell viability assay (AID 1918963; note: nearly all actives have a fitted effect of over 35% in size). The method, boiled down: as §3
Assay [11] can be described thus: Quantitative High-Throughput drug screen in 47 multiple myeloma cell lines against the NCATS MIPE library collection: INA6_PLB cell viability assay (AID 1918965; note: nearly all actives have a fitted effect of over 55% in size). The method, boiled down: as §3
A short description of assay [12]: Quantitative High-Throughput drug screen in 47 multiple myeloma cell lines against the NCATS MIPE library collection: KMS12BM_JCRB cell viability assay (AID 1918971). Note: nearly all actives have a fitted effect of over 35% in size. The method in brief:
as §3

Assay [13] in a line: Quantitative High-Throughput drug screen in 47 multiple myeloma cell lines against the NCATS MIPE library collection: KMS12PE_JCRB cell viability assay (AID 1918972). Note: nearly all actives have a fitted effect of over 30% in size. The method in brief:
as §3

Assay [14] is described as follows: Quantitative High-Throughput drug screen in 47 multiple myeloma cell lines against the NCATS MIPE library collection: JIM1_ECACC cell viability assay (AID 1918964). The method, boiled down:
as §1

Assay [15] in a line: Quantitative High-Throughput drug screen in 47 multiple myeloma cell lines against the NCATS MIPE library collection: JJN3_DSMZ cell viability assay (AID 1918966; note: nearly all actives have a fitted effect of over 50% in size). The method, boiled down:
as §1

A short description of assay [16]: Quantitative High-Throughput drug screen in 47 multiple myeloma cell lines against the NCATS MIPE library collection: KMS27_JCRB cell viability assay (AID 1918970). Note: nearly all actives have a fitted effect of over 30% in size. The method, boiled down: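 CellTiter-Glo luminescence after 48 h drug exposure at 37 °C; 500 cells/well, 1536-well format, pin-tool compound addition; DMSO = 100%, media-only = 0% viability.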
Assay [17] can be described thus: Quantitative High-Throughput drug screen in 47 multiple myeloma cell lines against the NCATS MIPE library collection: KMS21BM_JCRB cell viability assay (AID 1918974). Particulars: ATP luminescence, 48 h; viability: at 45.8 µM (top of the series) unless noted. The method in brief: as §1
Assay [18] in a line: Quantitative High-Throughput drug screen in 47 multiple myeloma cell lines against the NCATS MIPE library collection: H1112_PLB cell viability assay (AID 1918967; note: nearly all actives have a fitted effect of over 30% in size). The method, boiled down: as §1
Assay [19] in a line: Quantitative High-Throughput drug screen in 47 multiple myeloma cell lines against the NCATS MIPE library collection: Karpas25_ECACC cell viability assay (AID 1918968; note: nearly all actives have a fitted effect of over 35% in size). The method, boiled down:
as §1

The nature of assay [20]: Quantitative High-Throughput drug screen in 47 multiple myeloma cell lines against the NCATS MIPE library collection: KMS20_JCRB cell viability assay (AID 1918973). Note: nearly all actives have a fitted effect of over 45% in size. The method, boiled down:
as §1
Potency is the fitted concentration of half-maximal effect.

Turning to `CC(=O)SC[C@@H](C)C(=O)N1CCC[C@H]1C(=O)N[C@@H](Cc1ccccc1)C(=O)O`, the Potency result in assay [1], in [2], in [3], in assay [4], in assay [5] and in [6] was “inactive” each time. The Potency result in assay [7], in [8], in assay [9], in [10], in assay [11] and in assay [12] was “inactive” throughout. Besides, the Potency result in assay [13] is “inactive”.

On to `O=C(NC1CCNCC1)c1[nH]ncc1NC(=O)c1c(Cl)cccc1Cl`, for which the Potency in assay [1] is 372 nM (active); in assay [2] it was 105 nM (active); in assay [3], 1180 nM (active); in assay [4] it was 372 nM (active); in [5], 743 nM (active); in assay [6], 935 nM (active). Also, the Potency in assay [7] was 590 nM (active); in assay [8] it was 187 nM (active); in assay [9] it was 235 nM (active); in [10], 526 nM (active); in assay [14] it was 264 nM (active); in assay [11] it was 590 nM (active). Moreover, the Potency is 187 nM (active) in assay [15]; 526 nM (active) in [16]; 235 nM (active) in assay [12]; 935 nM (active) in assay [13]; 118 nM (active) in assay [17].

As for `CC1(C)OC2=C(C(=O)c3ccccc3C2=O)[C@H](NCc2ccccc2)[C@H]1O`, the Potency in assay [1] is 2090 nM (active); in assay [2], 2350 nM (active); in assay [3], 662 nM (active); in assay [4], 5260 nM (active); in assay [5], 4180 nM (active); in assay [6], 1480 nM (active). The Potency in assay [7] was 2350 nM (active); in assay [8], 1870 nM (active); in assay [9] it was 2640 nM (active); in assay [10], 2090 nM (active); in assay [14], 2640 nM (active); in assay [11] it was 2090 nM (active). Moreover, the Potency in [18] was 2350 nM (active); in assay [19], 590 nM (active); in assay [16] it was 1180 nM (active); in assay [12], 8330 nM (active); in assay [13] it was 1480 nM (active); in assay [17] it was 1050 nM (active).

On to `NCC(=O)Nc1ccc(-n2nc(C(F)(F)F)cc2-c2ccc3c(ccc4ccccc43)c2)cc1`, for which the Potency was 18700 nM (active) in [1]; 23500 nM (active) in assay [2]; 66.2 nM (active) in assay [3]; 23500 nM (active) in assay [4]; 148 nM (active) in assay [5]; 5260 nM (active) in assay [7]. Also, the Potency in [9] is 26400 nM (active); in assay [10] it was 18700 nM (active); in assay [11], 18700 nM (active); in assay [15] it was 20900 nM (active); in [18] it was 20900 nM (active); in [19], 16600 nM (active). Also, the Potency in [13] was 526 nM (active); in [20] it was 9350 nM (active). The Potency entry in assay [6] was “inactive”.

Consider `Cn1cc(-c2ccncc2)c(-c2ccc(OCc3ccc4ccccc4n3)cc2)n1`, for which the Potency in assay [1] is 2640 nM (active); in assay [2], 14800 nM (active); in assay [3] it was 3320 nM (active); in assay [4], 4690 nM (active); in assay [5], 6620 nM (active); in assay [6], 4690 nM (active). In addition, the Potency is 8330 nM (active) in assay [7]; 3320 nM (active) in assay [11]; 3720 nM (active) in [15]; 1480 nM (active) in assay [19]; 18700 nM (active) in [12]; 5900 nM (active) in [13]. Also, the Potency in assay [17] was 3320 nM (active).

For the compound `CN1CCN(Cc2ccc(NC(=O)Nc3ccc(Oc4cc(NC(=O)C5CC5)ncn4)cc3)cc2C(F)(F)F)CC1`, the Potency was 148 nM (active) in assay [1]; 332 nM (active) in assay [2]; 372 nM (active) in assay [4]; 132 nM (active) in assay [9]; 148 nM (active) in assay [10]; 132 nM (active) in assay [11]. For the same compound, the Potency in [15] is 264 nM (active); in assay [18], 148 nM (active); in assay [19], 118 nM (active); in [12], 469 nM (active); in assay [20], 132 nM (active). Also, the Potency entry in assay [3], in assay [5], in assay [6], in [7], in assay [8] and in assay [13] was “inactive” each time.

As to `COc1ccc(F)c(F)c1C(=O)c1cnc(NC2CCN(S(C)(=O)=O)CC2)nc1N`, the Potency in assay [1] was 1180 nM (active); in assay [2] it was 2350 nM (active); in assay [3], 833 nM (active); in assay [4], 2350 nM (active); in [5] it was 1180 nM (active); in [6], 2640 nM (active). Besides, the Potency in assay [7] is 1870 nM (active); in [8], 743 nM (active); in [9], 1870 nM (active); in assay [10] it was 1870 nM (active); in [14], 1180 nM (active); in assay [11], 1320 nM (active). Further, the Potency in [19] was 1180 nM (active); in assay [16], 1320 nM (active); in assay [12], 1180 nM (active); in [13], 1870 nM (active); in [20], 2090 nM (active); in assay [17], 296 nM (active).

As to `NC(=O)Nc1cc(-c2cccc(F)c2)sc1C(=O)N[C@H]1CCCNC1`, the Potency was 105 nM (active) in [1]; 296 nM (active) in [2]; 662 nM (active) in assay [3]; 3720 nM (active) in [4]; 526 nM (active) in assay [5]; 3720 nM (active) in assay [6]. Further, the Potency in assay [7] is 187 nM (active); in assay [8] it was 83.3 nM (active); in [9], 74.3 nM (active); in assay [10] it was 469 nM (active); in assay [14], 105 nM (active); in [11], 59 nM (active). The Potency in assay [18] was 1480 nM (active); in assay [19], 590 nM (active); in [16], 590 nM (active); in [12], 662 nM (active); in assay [13] it was 469 nM (active); in assay [20], 662 nM (active). Also, in assay [17], the Potency was 235 nM (active).

Regarding `C#Cc1cccc(Nc2ncnc3cc(OC)c(OCCCCCCC(=O)NO)cc23)c1`, the Potency in assay [1] was 66.2 nM (active); in assay [2] it was 469 nM (active); in assay [3], 52.6 nM (active); in assay [4], 118 nM (active); in [5], 74.3 nM (active); in assay [6] it was 74.3 nM (active). Also, the Potency in assay [7] is 52.6 nM (active); in [9], 372 nM (active); in assay [11], 16.6 nM (active); in [18], 296 nM (active); in [16], 74.3 nM (active); in [12], 66.2 nM (active). Moreover, the Potency was 148 nM (active) in [13] and 83.3 nM (active) in assay [20].
